This is part of a sample that, as a whole, favours compounds with a hit. Of some 79,000 tested, about 15% had one in any assay. Values without a mark were called inactive. Calls of active or inactive are those of the source. Cut-off read from the data, not from the text of the source: active = growth inhibition above about 70%; inactive = the rest.
Assay: NCI Yeast Anticancer Drug Screen. Data for the mec2-1 strain (AID 157)
Settings: S. cerevisiae mec2-1 strain, at 50.0 µM, hits give high values
Outline: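 Test agents were screened against the mec2-1 yeast strain, with defined DNA repair or cell cycle alteration. Growth was scored as inhibition against vehicle-only controls.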
`C=CC(=O)N1C/C(=C\c2ccc(F)cc2)C(=O)/C(=C/c2ccc(F)cc2)C1` showed a growth inhibition of 26.1%.
In the case of `CCOc1ccc2c(c1)n([O-])c1ccccc1[n+]2=O`, the growth inhibition is reported as 97.4% (active).
With `O=C(/C(Cl)=N/O)c1ccccc1` the growth inhibition was 99.2% (active).
In the case of `O=C(NC1CCN(Cc2ccccc2)CC1)c1ccc(I)cc1`, the growth inhibition is reported as 49.7%.
Compound `O=C1c2ccccc2CCC1C(O)(C(F)(F)F)C(F)(F)F` (stereo not given) has a growth inhibition of -3.6%.
With `O=C(C(=O)n1ncc(Cl)c(Cl)c1=O)n1ncc(Cl)c(Cl)c1=O` the growth inhibition was 70.9% (active).
For `OC1OCC(OCc2ccccc2)C(OCc2ccccc2)C1OCc1ccccc1` (stereo not given), the growth inhibition was 96.9% (active).
Work on `CN1CCC(OC(=O)c2ccc3ncccc3c2)CC1` yielded a growth inhibition of 26.6%.
For `CCC(c1ccc(O)cc1)C(CC)c1ccc(OCC(N)=O)cc1` (stereo not given), the growth inhibition was 80.5% (active).
With `CCCCCCCC(=O)O[C@H]1[C@H]2[C@@H](CC1(C)C)C(=O)[C@]13O[C@H]1C(=O)[C@]1(CO1)[C@]23C` the growth inhibition was 92.8% (active).
With `CN1CCCN(C)C1c1cc([N+](=O)[O-])ccc1O` the growth inhibition was 98.2% (active).
In the case of `CCOC(=O)C[n+]1c(C)sc2ccccc21`, the growth inhibition is reported as 40.1%.
With `O=C(O)C(CCc1cccc2ccccc12)c1ccccc1` (stereo not given) the growth inhibition was 99.2% (active).
For `O=C1C(Cl)=C(Cl)C(=O)C2CC=CCC12` (stereo not given), the growth inhibition was 99.4% (active).
With `Nc1n[nH]c(=O)c2cccnc12` the growth inhibition was -7.95%.
Work on `OC(CBr)c1cc(-c2ccccc2)nc2ccccc12` (stereo not given) yielded a growth inhibition of 18.1%.
Work on `O=C(O)CCCc1ccc2c(c1)CC1(C2)Cc2ccc(CCCC(=O)O)cc2C1` yielded a growth inhibition of 2.15%.
In the case of `CC1=Nc2ccccc2/C1=C\c1c(C)[nH]c2ccccc12`, the growth inhibition is reported as 86.8% (active).
For `CC(=O)C(C(=N)C#N)C(=O)Nc1ccccc1` (stereo not given), the growth inhibition was -34.5%.
In the case of `COc1ccc2nc3cc(Cl)ccc3c(NCCC[N+](C)(C)CCCCCCCCCC[N+](C)(C)CCCNc3c4ccc(Cl)cc4nc4ccc(OC)cc34)c2c1`, the growth inhibition is reported as 88.3% (active).
With `Oc1cc(Cl)cc2c1-c1ccc(Cl)cc1C2O` (stereo not given) the growth inhibition was 91.2% (active).
Work on `CC1(C)OC(=O)C(=NNc2ccccc2[N+](=O)[O-])C(=O)O1` yielded a growth inhibition of 5.75%.
With `Clc1ccc(OCC2CO2)c(Cl)c1` (stereo not given) the growth inhibition was 91.5% (active).
In the case of `O=c1ccc([N+](=O)[O-])c[nH]1.[Ag]`, the growth inhibition is reported as 99.3% (active).
With `O=C1CSC(c2c[nH]c3ccccc23)N1c1cccc(Cl)c1` (stereo not given) the growth inhibition was 87.7% (active).
For `Fc1cccc(NC(=S)SCc2ccco2)c1`, the growth inhibition was 84.2% (active).
`S=c1[nH]nc(SCc2ccc(Cl)c(Cl)c2)c2[nH]cnc12` gave a growth inhibition of 9.2%.
In the case of `Cc1c(Cl)cccc1NC(=O)/C(Cl)=C(\Cl)C(=O)O`, the growth inhibition is reported as 99.8% (active).
Work on `Nc1ccc2ccc3cccc4ccc1c2c34` yielded a growth inhibition of 0.45%.
In the case of `O=C(C(/C=N/C(=S)NCc1ccccc1)=C(/O)c1ccccc1)c1ccccc1`, the growth inhibition is reported as 98% (active).
For `C/C(=N\NC(=S)Nc1ccc(Cl)cc1)c1nc2ncccc2[nH]1`, the growth inhibition was 90.2% (active).
With `O=C(/C=C\c1ccc(Cl)c(Cl)c1)c1cccs1` the growth inhibition was 64.4%.
In the case of `CC12CC(O)C3C(CCC4CCCCC43C)C1CC/C2=N/O` (stereo not given), the growth inhibition is reported as 91.2% (active).
With `CCCn1cc2c(SC)nc(SC)nc2n1` the growth inhibition was 98.3% (active).
For `Cc1ccc(C2(O)c3ccccc3-c3ccccc32)cc1`, the growth inhibition was 99.2% (active).
With `C=CCc1ccc2c(C)cc[n+](C)c2c1O` the growth inhibition was 99.2% (active).
Work on `COC(=O)c1nc(NC#N)[nH]c(=O)c1CCCCCc1cnc(NC#N)nc1` yielded a growth inhibition of 4.05%.
In the case of `Cc1c2cnccc2c(C)c2c1c1ccccc1n2CCOC(=O)c1ccccc1`, the growth inhibition is reported as 87.8% (active).
`C/C(=N/O)c1ccc2c(c1)C(C)c1ccccc1-2` (stereo not given) gave a growth inhibition of 45.9%.
In the case of `Oc1ccc2ccccc2c1I`, the growth inhibition is reported as 92.7% (active).

Assay: NCI Yeast Anticancer Drug Screen. Data for the sgs1 mgt1 strain (AID 161);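 note: 0% = growth of cultures given vehicle only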
Settings: S. cerevisiae sgs1 mgt1 strain, at 5.0 µM (retest, dose inferred, filed as 0.5), hits give high values
Outline: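 Inhibition of yeast growth, normalised to vehicle-treated controls, is reported for a strain bearing genetic alterations in DNA damage repair.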
`C=CC(=O)N1C/C(=C\c2ccc(F)cc2)C(=O)/C(=C/c2ccc(F)cc2)C1` showed a growth inhibition of 14%.
`CCOc1ccc2c(c1)n([O-])c1ccccc1[n+]2=O` gave a growth inhibition of 55%.
`O=C(/C(Cl)=N/O)c1ccccc1` showed a growth inhibition of 51%.
In the case of `O=C(NC1CCN(Cc2ccccc2)CC1)c1ccc(I)cc1`, the growth inhibition is reported as 52%.
`O=C1c2ccccc2CCC1C(O)(C(F)(F)F)C(F)(F)F` (stereo not given) gave a growth inhibition of 22%.
Compound `O=C(C(=O)n1ncc(Cl)c(Cl)c1=O)n1ncc(Cl)c(Cl)c1=O` has a growth inhibition of 5%.
With `OC1OCC(OCc2ccccc2)C(OCc2ccccc2)C1OCc1ccccc1` (stereo not given) the growth inhibition was -3%.
Compound `CN1CCC(OC(=O)c2ccc3ncccc3c2)CC1` has a growth inhibition of -2%.
`CCC(c1ccc(O)cc1)C(CC)c1ccc(OCC(N)=O)cc1` (stereo not given) showed a growth inhibition of -16%.
For `CCCCCCCC(=O)O[C@H]1[C@H]2[C@@H](CC1(C)C)C(=O)[C@]13O[C@H]1C(=O)[C@]1(CO1)[C@]23C`, the growth inhibition was 65%.
`CN1CCCN(C)C1c1cc([N+](=O)[O-])ccc1O` showed a growth inhibition of 7%.
For `CCOC(=O)C[n+]1c(C)sc2ccccc21`, the growth inhibition was 0%.
For `O=C(O)C(CCc1cccc2ccccc12)c1ccccc1` (stereo not given), the growth inhibition was 5%.
In the case of `O=C1C(Cl)=C(Cl)C(=O)C2CC=CCC12` (stereo not given), the growth inhibition is reported as 92% (active).
`Nc1n[nH]c(=O)c2cccnc12` showed a growth inhibition of -1%.
`OC(CBr)c1cc(-c2ccccc2)nc2ccccc12` (stereo not given) showed a growth inhibition of -3%.
`O=C(O)CCCc1ccc2c(c1)CC1(C2)Cc2ccc(CCCC(=O)O)cc2C1` showed a growth inhibition of 27%.
Compound `CC1=Nc2ccccc2/C1=C\c1c(C)[nH]c2ccccc12` has a growth inhibition of 38%.
`CC(=O)C(C(=N)C#N)C(=O)Nc1ccccc1` (stereo not given) showed a growth inhibition of -8%.
Work on `COc1ccc2nc3cc(Cl)ccc3c(NCCC[N+](C)(C)CCCCCCCCCC[N+](C)(C)CCCNc3c4ccc(Cl)cc4nc4ccc(OC)cc34)c2c1` yielded a growth inhibition of 29%.
In the case of `Oc1cc(Cl)cc2c1-c1ccc(Cl)cc1C2O` (stereo not given), the growth inhibition is reported as -4%.
`CC1(C)OC(=O)C(=NNc2ccccc2[N+](=O)[O-])C(=O)O1` gave a growth inhibition of 2%.
`Clc1ccc(OCC2CO2)c(Cl)c1` (stereo not given) gave a growth inhibition of 40%.
With `O=c1ccc([N+](=O)[O-])c[nH]1.[Ag]` the growth inhibition was 99% (active).
For `O=C1CSC(c2c[nH]c3ccccc23)N1c1cccc(Cl)c1` (stereo not given), the growth inhibition was 16%.
With `Fc1cccc(NC(=S)SCc2ccco2)c1` the growth inhibition was 2%.
In the case of `S=c1[nH]nc(SCc2ccc(Cl)c(Cl)c2)c2[nH]cnc12`, the growth inhibition is reported as -14%.
For `Cc1c(Cl)cccc1NC(=O)/C(Cl)=C(\Cl)C(=O)O`, the growth inhibition was 1%.
`Nc1ccc2ccc3cccc4ccc1c2c34` showed a growth inhibition of 1%.
Compound `O=C(C(/C=N/C(=S)NCc1ccccc1)=C(/O)c1ccccc1)c1ccccc1` has a growth inhibition of 3%.
Compound `C/C(=N\NC(=S)Nc1ccc(Cl)cc1)c1nc2ncccc2[nH]1` has a growth inhibition of 0%.
With `O=C(/C=C\c1ccc(Cl)c(Cl)c1)c1cccs1` the growth inhibition was 4%.
With `CC12CC(O)C3C(CCC4CCCCC43C)C1CC/C2=N/O` (stereo not given) the growth inhibition was 27%.
With `CCCn1cc2c(SC)nc(SC)nc2n1` the growth inhibition was -2%.
Work on `Cc1ccc(C2(O)c3ccccc3-c3ccccc32)cc1` yielded a growth inhibition of 15%.
In the case of `C=CCc1ccc2c(C)cc[n+](C)c2c1O`, the growth inhibition is reported as 21%.
Compound `COC(=O)c1nc(NC#N)[nH]c(=O)c1CCCCCc1cnc(NC#N)nc1` has a growth inhibition of -1%.
With `Cc1c2cnccc2c(C)c2c1c1ccccc1n2CCOC(=O)c1ccccc1` the growth inhibition was 1%.
For `C/C(=N/O)c1ccc2c(c1)C(C)c1ccccc1-2` (stereo not given), the growth inhibition was -59%.
With `Oc1ccc2ccccc2c1I` the growth inhibition was 97% (active).
